From PubChem BioAssay (NCI)
Compounds without any hit were thinned out: in the full panel of roughly 83,000, 20% have a hit.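 Single-concentration screen, 48 h exposure, 96-well plates. Endpoint: percent growth. Below 10 = active.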 A number with no mark means an inactive call. Active and inactive are the calls of the source.

Legend:
Experiment in all cases: NCI-60 one-dose screen, 48 h (100 = growth as untreated, 0 = no growth, -100 = all killed)
Details in all cases: 10 µM unless noted
T-47D breast = tested on: T-47D breast
BT-549 breast = tested on: BT-549 breast
MDA-MB-435 melanoma = tested on: MDA-MB-435 melanoma
SW-620 colon = tested on: SW-620 colon
MCF7 breast = tested on: MCF7 breast
HCT-116 colon = tested on: HCT-116 colon
HCC-2998 colon = tested on: HCC-2998 colon
KM12 colon = tested on: KM12 colon
MDA-MB-468 breast = tested on: MDA-MB-468 breast

Row | Compound | growth (T-47D breast) | growth (BT-549 breast) | growth (MDA-MB-435 melanoma) | growth (SW-620 colon) | growth (MCF7 breast) | growth (HCT-116 colon) | growth (HCC-2998 colon) | growth (KM12 colon) | growth (MDA-MB-468 breast)
1 | CCCCc1c(Nn2cnnn2)no[n+]1[O-] | 51.5% | 49.4% | 46.5% | 57.6% | 24.5% | 38.2% | 78.8% | 61.7% | 49.3%
2 | COc1cc2c(c(OC)c1OC)C(=O)CC(c1cccc(NC(=O)c3cc([N+](=O)[O-])ccc3Cl)c1)O2 (centres undefined) | 23.6% | -11% (active) | 28.5% | -6.32% (active) | 11.7% | -66.1% (active) | 33% | -54.7% (active) | -13.7% (active)
3 | C/C(=N\N=C1/C(=O)Nc2ccc(Cl)cc21)c1ccc2c(c1)Nc1ccccc1S2 | 11.9% | -32.1% (active) | -35.2% (active) | -27.8% (active) | -9.38% (active) | -43% (active) | -48.2% (active) | -79.3% (active) | 2.73% (active)
4 | Cc1ccc([C@H]2C(C(=O)c3ccc(Cl)cc3)C3(N[C@@H]2c2ccccc2)C(=O)Nc2ccc(Cl)cc23)cc1 (some centres undefined) | 31.6% | 80.9% | 64.3% | 64.1% | 16.7% | 23.7% | 18.8% | 34.8% | 47.9%
5 | CCN(CC)c1ccnc(CNCCSC(c2ccccc2)(c2ccccc2)c2ccc(C)cc2)c1 | -67.8% (active) | -91.9% (active) | -90.6% (active) | -72.2% (active) | -82.4% (active) | -88.2% (active) | -96.4% (active) | -83.9% (active) | -92.3% (active)
6 | CCOc1ccc(C(=O)NC(=S)Nc2ccc(S(N)(=O)=O)cc2)cc1 | 74.3% [100 µM] | 99.1% [100 µM] | 99.1% [100 µM] | 104% [100 µM] | 97.6% [100 µM] | 97.9% [100 µM] | 99.5% [100 µM] | 97.8% [100 µM] | 83.9% [100 µM]
7 | COc1ccc(CCC2c3c(cc4c(c3OC)OCO4)CCN2C)cc1 (centres undefined) | -43.1% (active) | -69.9% (active) | -66.2% (active) | -78.1% (active) | -82.3% (active) | -58.3% (active) | -78.8% (active) | -37.3% (active) | -81.5% (active)
8 | O=C(c1ccccc1)C(c1c[nH]c2ccccc12)c1c[nH]c2ccccc12 | 58% | 14% | 36.8% | 4.95% (active) | 16.4% | 20.2% | 83.8% | 51.3% | 57.8%
9 | COc1cccc(-c2nc(Nc3ccc(S(N)(=O)=O)cc3)c3ccccc3n2)c1 | 20.9% | 54.5% | 38.8% | 36.1% | 19.8% | 32.2% | 6.44% (active) | 6.75% (active) | 24%
10 | COc1ccc(-c2nc3ccc(C(=O)NN4C(=O)c5ccc([N+](=O)[O-])cc5C4=O)cc3[nH]2)cc1 | 97% | 105% | 98.3% | 101% | 83% | 102% | 108% | 101% | 89.7%
11 | CCCCSc1nc(NCCc2c[nH]c3ccccc23)c(C#N)c(-c2ccc(OC)cc2)n1 | 30.7% | 99.4% | 72.2% | 52.8% | 17.7% | 21.4% | 49.2% | 36.2% | 51.1%
12 | OCNc1ccc(-n2cnc3cc(-c4ccc(O)cc4)ccc32)cc1C(F)(F)F | 23.8% | 24% | 7.66% (active) | 27.1% | 10.1% | 22.6% | 43.4% | 4.46% (active) | 27.7%
13 | C=C1CCC2C3(C)COC(c4ccco4)OC3CCC2(C)C1CC(Sc1ccccc1)C1=CCOC1=O (centres undefined) | 77.3% | 5.74% (active) | 54.1% | 34.8% | 23.1% | 12% | 57% | 71.9% | 17%
14 | CCCCCCn1c(O)c(N=Nc2nc(-c3cc4ccccc4oc3=O)cs2)c2ccccc21 | -12% (active) | -20.5% (active) | 26.3% | 56.2% | -18% (active) | -51.7% (active) | 37.8% | 13.6% | 45.3%
15 | COc1ccc2[nH]cc(-c3nnc(N)nc3-c3c[nH]c4ncc(Br)cc34)c2c1 | 53.8% | 93% | 102% | 88.8% | 62.2% | 75.2% | 110% | 91.4% | 79.9%
16 | CCOC(=O)/C=C/c1cccc2c1C(=O)NC(C)(c1cc3cc(Cl)ccc3oc1=O)N2 (centres undefined) | 16.3% | 24.7% | 42.1% | 40.9% | 26.5% | 17.6% | 38.7% | 26% | 3.88% (active)
17 | CCCCSc1nc(Nc2ccc(C(C)=O)cc2)c(C#N)c(-c2ccc(OC)cc2)n1 | 64.3% | 75.3% | 75.4% | 63.2% | 65.4% | 32.5% | 98.4% | 95.3% | 67.5%
18 | COc1ccc(/C=C/c2nc3ccccc3c(=O)n2CC(=O)Nc2ccc(Cl)cc2)cc1 | 66.5% | 63.6% | 90.5% | 73.9% | – | 35.4% | 116% | 61.3% | –
19 | O=C(COc1ccc2c(c1)CCCC(=O)N2)NCc1ccccc1 | 95.7% | 104% | 3.41% (active) | 60.9% | 59.3% | 93.5% | 95.9% | 58.9% | 28.8%
20 | Clc1cccc(N/N=C/c2c[nH]c3ccc(Br)cc23)n1 | 22% | -6.46% (active) | -0.779% (active) | 6.71% (active) | – | 8.25% (active) | -9.69% (active) | 4.64% (active) | –
21 | CC(C)CSc1nc(NCCc2c[nH]c3ccccc23)c(C#N)c(-c2ccc(F)cc2)n1 | 24.6% | 72.1% | 59.1% | 38% | 22.5% | 11.3% | 32.5% | 24% | 54.3%
22 | COCOc1cc2oc(C(=O)N[C@@H](Cc3ccccc3)C(O)C(=O)NCc3ccccc3)c(C)c(=O)c2cc1OCOC (some centres undefined) | 98% | 95.9% | 38.9% | 103% | 67.5% | -15.3% (active) | 114% | 64.8% | 79.9%
23 | COc1ccc(NC(=O)[C@H](C)N)cc1C(=O)Nc1cccc(C2CC(=O)c3c(cc(OC)c(OC)c3OC)O2)c1 (some centres undefined) | 53.7% | 67.3% | 93.2% | 99.4% | 72.1% | 93.9% | 109% | 87% | 76.1%
24 | CCCSc1nc(Nc2ccc(S(N)(=O)=O)cc2)c(C#N)c(-c2cc(OC)c(OC)c(OC)c2)n1 | -11.4% (active) | 16.5% | 23% | 30% | – | 11.4% | 43.6% | 12.7% | –
25 | CN(C)c1nc(NCCNS(=O)(=O)c2ccc(C(=O)/C=C/c3ccc(Cl)cc3)cc2)nc(Nc2ccc(F)cc2)n1 | -10% (active) | -66.9% (active) | -87.8% (active) | -95.1% (active) | -77.1% (active) | -91.4% (active) | -91.6% (active) | -83.6% (active) | -25.9% (active)
26 | COc1ccc(-c2ccc(SCC(=O)NCCc3ccc(S(N)(=O)=O)cc3)nn2)cc1 | 51% | 60.5% | 92.2% | 103% | – | 70.4% | 94.9% | 96.3% | 33.9%
27 | O=C(Cn1c2c(sc1=O)[C@H]1[C@@H](O)[C@@H](O)[C@H](O)[C@@H]1CS2)N1CCOCC1 | 93.6% | 99.3% | 101% | 107% | 98.4% | 110% | 111% | 103% | 105%
28 | CCCSc1nc(NCCc2c[nH]c3ccccc23)c(C#N)c(-c2ccccc2)n1 | 16.1% | 89.3% | 83.4% | 56.9% | 24.9% | 32% | 59.9% | 42.1% | 53.8%
29 | CC1(c2cc3cc(Br)ccc3oc2=O)NC(=O)c2c(/C=C/C(=O)OC3CC4CCC3(C)C4(C)C)cccc2N1 (centres undefined) | 46.2% | 83.9% | 99.2% | 89.1% | 50.6% | 53.8% | 95.9% | 72.8% | 13.4%
